30 compounds from the supplement of paper PMC13380429 can be followed below.

SMILES strings stand for the structures.

Assay [1] relates to Vero E6 infected with SARS-CoV-2. As to the kind of experiment: morphology score (similarity to uninfected cells); higher = more like uninfected cells. The following applies: 24 h.
For assay [2] the test system is unchanged. The assay is described as follows: SARS-CoV-2 infection rate relative to infected DMSO; higher = more infection, active = 60 or less. To be noted: 24 h.

As for `c1ccc(Oc2cccnc2)cc1` (10 µM), the morphology score in assay [1] stood at 0.0741. Also, the SARS-CoV-2 infection rate in assay [2] is 103% (inactive).

`CC1C(=O)OC2C(O)C34C5CC(C(C)(C)C)C36C(OC(=O)C6O)OC4(C(=O)O5)C12O` (stereo not given) [ginkgolide-B] (10 µM) returned a morphology score in assay [1] of 0.264. Further, the SARS-CoV-2 infection rate in assay [2] was 93% (inactive).

Take `CCN1CCN(c2cc(-c3ccc(F)cc3)c3c(n2)CCCCCC3)CC1` [blonanserin] (10 µM): in assay [1], the morphology score amounted to 0.248. In addition, in assay [2], the SARS-CoV-2 infection rate is 107% (inactive).

Take `COCc1nnc(N2CC(Oc3ccc(F)cc3Cl)C2)n1-c1ccc(OC)nc1` (10 µM): the morphology score in assay [1] was -0.109. The SARS-CoV-2 infection rate in assay [2] was 106% (inactive).

The compound `c1ccc2c(c1)CCCc1cc(NCCN3CCOCC3)nnc1-2` (10 µM) yielded a morphology score in assay [1] of -0.11. The SARS-CoV-2 infection rate in assay [2] was 116% (inactive).

In assay [1], `CCNC(=O)[C@H]1O[C@@H](n2cnc3c(N)ncnc32)[C@H](O)[C@@H]1O` (10 µM) came in with a morphology score of 0.184. Further, the SARS-CoV-2 infection rate in assay [2] is 92% (inactive).

Regarding `O=c1[nH]cnc2c([C@@H]3N[C@H](CO)[C@@H](O)[C@H]3O)c[nH]c12` [forodesine] (10 µM), in assay [1], the morphology score stood at 0.155. Besides, in assay [2], the SARS-CoV-2 infection rate is 103% (inactive).

In assay [1], `COC1CCN(C(=O)c2cc(Cc3n[nH]c(=O)c4ccccc34)ccc2F)CC1` (10 µM) gave a morphology score of 0.118. Also, the SARS-CoV-2 infection rate in assay [2] was 103% (inactive).

Compound `O=C(O)c1ccc(OCCn2ccnc2)cc1` [dazoxiben] (10 µM) came in with a morphology score in assay [1] of 0.196. Further, the SARS-CoV-2 infection rate in assay [2] is 99% (inactive).

Compound `CCC1(c2c[nH]cn2)Cc2ccccc2C1` [atipamezole] (10 µM) came in with a morphology score in assay [1] of -0.114. Further, the SARS-CoV-2 infection rate in assay [2] is 112% (inactive).

Compound `COc1cc(OC)nc(O[C@H](C(=O)O)C(OC)(c2ccccc2)c2ccccc2)n1` [darusentan] (10 µM) registered a morphology score in assay [1] of -0.0345. The SARS-CoV-2 infection rate in assay [2] was 116% (inactive).

As to `C#C[C@]1(O)CC[C@H]2[C@@H]3CCc4cc(OC5CCCC5)ccc4[C@H]3CC[C@@]21C` [quinestrol] (10 µM), the morphology score in assay [1] is -0.0318. Also, the SARS-CoV-2 infection rate in assay [2] was 102% (inactive).

`O[C@@H]1CO[C@H]2[C@@H]1OC[C@@H]2O` [isosorbide] (10 µM) came in with a morphology score in assay [1] of 0.0141. The SARS-CoV-2 infection rate in assay [2] was 112% (inactive).

Take `CN(C)CCOC1=Cc2ccccc2Sc2ccc(Cl)cc21` [zotepine] (0.833333 µM): the morphology score in assay [1] came out at 0.061. The SARS-CoV-2 infection rate in assay [2] was 106% (inactive).

`CCOc1ccc(NC(C)=O)cc1` [phenacetin] (10 µM): in assay [1], the morphology score was -0.129. Further, the SARS-CoV-2 infection rate in assay [2] was 116% (inactive).

In assay [1], `CC(C)n1nc(-c2cc3cc(O)ccc3[nH]2)c2c(N)ncnc21` (10 µM) gave a morphology score of -0.0614. Moreover, in assay [2], the SARS-CoV-2 infection rate was 95.5% (inactive).

The compound `COc1cc(Nc2ncc3c(n2)-c2ccc(Cl)cc2C(c2c(F)cccc2OC)=NC3)ccc1C(=O)O` [alisertib] (0.833333 µM) gave a morphology score in assay [1] of 0.272. Further, the SARS-CoV-2 infection rate in assay [2] was 112% (inactive).

Turning to `NS(=O)(=O)c1cc(Cl)c(Cl)c(S(N)(=O)=O)c1` [diclofenamide] (10 µM), in assay [1], the morphology score amounted to 0.298. Further, in assay [2], the SARS-CoV-2 infection rate is 84.5% (inactive).

As to `C=CCN1C[C@H](C(=O)N(CCCN(C)C)C(=O)NCC)C[C@@H]2c3cccc4[nH]cc(c34)C[C@H]21` [cabergoline] (10 µM), the morphology score in assay [1] is 0.0903. Moreover, the SARS-CoV-2 infection rate in assay [2] was 104% (inactive).

The compound `Cc1ccc2c(c1CCC(=O)O)CC[C@@H](NS(=O)(=O)c1ccc(Cl)cc1)C2` [terutroban] (10 µM) registered a morphology score in assay [1] of 0.115. Further, in assay [2], the SARS-CoV-2 infection rate is 112% (inactive).

`CCOCc1nc2c(N)nc3ccccc3c2n1CC(C)(C)O` [resiquimod] (10 µM) came in with a morphology score in assay [1] of 0.0727. Also, in assay [2], the SARS-CoV-2 infection rate was 113% (inactive).

In turn, `COc1ccc(CNCc2cccc3ccccc23)cc1` (10 µM) returned a morphology score in assay [1] of 0.0641. Also, the SARS-CoV-2 infection rate in assay [2] was 105% (inactive).

The compound `CCc1cccc2c3c([nH]c12)C(CC)(CC(=O)O)OCC3` (stereo not given) [etodolac] (10 µM) displayed a morphology score in assay [1] of -0.0116. The SARS-CoV-2 infection rate in assay [2] was 115% (inactive).

Compound `CCCOC(=O)c1ccc(O)cc1` [propyl 4-hydroxybenzoate] (10 µM) came in with a morphology score in assay [1] of -0.0462. Also, the SARS-CoV-2 infection rate in assay [2] was 111% (inactive).

For the compound `CCOc1ccc(C(=O)OCCN(CC)CC)cc1` [parethoxycaine] (10 µM), the morphology score in assay [1] was 0.157. Moreover, in assay [2], the SARS-CoV-2 infection rate was 108% (inactive).

As for `COC[C@@H](c1ccc(C(F)(F)F)cc1)N1CCN(C2(C)CCN(C(=O)c3c(C)ncnc3C)CC2)C[C@@H]1C` [vicriviroc] (10 µM), the morphology score in assay [1] worked out at 0.189. The SARS-CoV-2 infection rate in assay [2] was 100% (inactive).

As for `C/C(=N\NC(=O)[C@@H]1C(=O)NC[C@H]1c1ccccc1)c1cccc(Br)c1` (10 µM), the morphology score in assay [1] is -0.162. In addition, in assay [2], the SARS-CoV-2 infection rate was 112% (inactive).

Compound `O=C(OC[C@H]1O[C@@H](OC(=O)c2cc(O)c(O)c(OC(=O)c3cc(O)c(O)c(O)c3)c2)[C@H](OC(=O)c2cc(O)c(O)c(OC(=O)c3cc(O)c(O)c(O)c3)c2)[C@@H](OC(=O)c2cc(O)c(O)c(OC(=O)c3cc(O)c(O)c(O)c3)c2)[C@@H]1OC(=O)c1cc(O)c(O)c(OC(=O)c2cc(O)c(O)c(O)c2)c1)c1cc(O)c(O)c(OC(=O)c2cc(O)c(O)c(O)c2)c1` [tannic-acid] (10 µM) yielded a morphology score in assay [1] of -0.112. Further, the SARS-CoV-2 infection rate in assay [2] is 114% (inactive).

For `O=C1CCC2CCC(=O)N12` [rolziracetam] (10 µM), in assay [1], the morphology score is -0.0425. Further, the SARS-CoV-2 infection rate in assay [2] was 106% (inactive).

As for `O=C(CN1CCN(C(=O)c2ccco2)CC1)Nc1cc(C(F)(F)F)ccc1Cl` (10 µM), the morphology score in assay [1] turned out to be 0.00654. For the same compound, the SARS-CoV-2 infection rate in assay [2] is 103% (inactive).
